From PubChem BioAssay AID720551 (National Center for Advancing Translational Sciences (NCATS), 2013)
Hit rate of the full screen: of about 340,000 compounds, about 1,300 (0.38%) were called active. The list comes from a sample in which actives are over-represented; it also holds similar structures and randomly drawn compounds. A number with no mark means an inactive call.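 How the source made its calls: active means maximum activity change below -70%; inconclusive means maximum activity change between -70% and -50%; inactive means maximum activity change above -50%.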

Target: Voltage-gated inwardly rectifying potassium channel KCNH2 (Homo sapiens) (UniProt Q12809)
Sequence (Q12809 whole entry, looked up): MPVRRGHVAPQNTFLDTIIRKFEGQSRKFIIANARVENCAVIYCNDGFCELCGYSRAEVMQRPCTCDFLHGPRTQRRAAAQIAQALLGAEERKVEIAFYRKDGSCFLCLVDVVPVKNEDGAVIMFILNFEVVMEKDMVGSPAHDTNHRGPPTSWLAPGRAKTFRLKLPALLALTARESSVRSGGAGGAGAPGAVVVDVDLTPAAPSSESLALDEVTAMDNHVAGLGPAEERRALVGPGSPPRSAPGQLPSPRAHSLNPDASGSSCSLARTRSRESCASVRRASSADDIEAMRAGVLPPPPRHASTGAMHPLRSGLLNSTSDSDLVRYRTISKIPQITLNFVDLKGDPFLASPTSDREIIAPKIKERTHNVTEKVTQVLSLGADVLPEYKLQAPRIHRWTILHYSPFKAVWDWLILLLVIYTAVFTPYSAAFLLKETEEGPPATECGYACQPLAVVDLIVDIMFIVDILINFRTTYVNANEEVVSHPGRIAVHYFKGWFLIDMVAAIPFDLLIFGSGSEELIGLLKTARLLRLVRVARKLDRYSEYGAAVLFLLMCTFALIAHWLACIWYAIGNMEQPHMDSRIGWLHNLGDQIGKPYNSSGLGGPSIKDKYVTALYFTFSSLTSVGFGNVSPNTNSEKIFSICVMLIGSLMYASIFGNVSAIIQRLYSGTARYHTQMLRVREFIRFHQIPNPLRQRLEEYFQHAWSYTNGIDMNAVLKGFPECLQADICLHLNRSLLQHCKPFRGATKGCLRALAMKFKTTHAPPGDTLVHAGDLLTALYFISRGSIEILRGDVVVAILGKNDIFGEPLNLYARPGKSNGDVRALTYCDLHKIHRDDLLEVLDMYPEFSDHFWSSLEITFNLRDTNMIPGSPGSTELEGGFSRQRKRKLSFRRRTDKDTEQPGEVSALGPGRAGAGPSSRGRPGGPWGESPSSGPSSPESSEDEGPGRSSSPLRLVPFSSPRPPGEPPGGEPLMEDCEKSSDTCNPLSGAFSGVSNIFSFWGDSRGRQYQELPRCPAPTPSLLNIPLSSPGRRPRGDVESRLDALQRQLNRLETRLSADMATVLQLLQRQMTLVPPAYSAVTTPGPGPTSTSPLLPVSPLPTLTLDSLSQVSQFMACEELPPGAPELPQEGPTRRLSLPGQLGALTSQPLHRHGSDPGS
Experiment: qHTS for Inhibitors of KCHN2 3.1: Wildtype qHTS
Settings: U2OS, BacMam KCNH2, thallium flux FluxOr; at 1.84 µM; active compounds read low
Text: Many antipsychotic drugs that inhibit the neurotransmitter dopamine also bind to hERG1 channel which might help explain their antipsychotic activity but also produces cardiac side effects. The discovery of the novel KCNH2 3.1 isoform offers a potential new target for the development of antipsychotic drugs without cardiac side effects. This proposal will use a high throughput thallium flux assay developed for KCNH2 to screen compounds that modulate the activity of KCNH2 3.1. The wild type KCNH2 channel will also be screened in parallel to help define the selective modulators of this KCNH2 3.1 potassium channel. The resulting compounds will be validated in electrophysiology experiments. The availability of animal models will allow future testing in vivo for effects on memory and other aspects of animal physiology linked with psychosis. NIH Chemical Genomics Center [NCGC] NIH Molecular Libraries Probe Centers Network [MLPCN] MLPCN Grant: MH096539 Assay Submitter (PI): James Barrow, Johns Hopkins University, Lieber Institute for Brain Development
U2OS cells were resuspended in cell media containing 10% fetal calf serum (FCS) at a concentration of 2 million cells / mL. The solution was treated with the Wild-type virus at 2.03 x 10^8 / mL and allowed to incubate at room temperature in the dark. After 4 hours of incubation, DMEM + 10% fetal bovine serum (FBS) was added to the cell solution. Three microliter was then dispensed into a 1536 tissue culture treated black assay plates which were incubated overnight at 37 C. Two microliter of loading buffer (HBSS + HEPES + Red40 dye quencher + FluxOr dye) was added and the assay plates were incubated for 45 min at room temperature in the dark. […] A stimulation buffer was added to the plate and the second kinetic read (2 min) was obtained. The rate constant was calculated from the kinetic reads and normalized to the positive and negative DMSO controls.
On the % scale 0 is the no-effect control and ±100 the full control effect.

Compound | activity change
CCCn1nnc(NC(=O)COc2ccc(CC)cc2)n1 | 4.88%
C[C@H](CO)N1C[C@H](C)[C@@H](CN(C)S(=O)(=O)c2ccc(F)cc2)OCc2cnnn2CCCC1=O | -1.39%
Fc1ccc2[nH]c3c(N4CCN(Cc5ccc6c(c5)OCO6)CC4)ncnc3c2c1 | 22.8%
COC(=O)Cn1nc(-c2ccccc2)c2cc(Cl)ccc21 | -4.79%
COc1cccc(CC2(CO)CCCN(Cc3ccc(OC(F)F)cc3)C2)c1 (stereo not drawn) | -73.9% (active)
CN(C)C(CNC(=O)c1cccc(S(=O)(=O)N2CCc3ccccc3C2)c1)c1ccccc1 (stereo not drawn) | 19.3%
CCCCN1C(N)=NC[C@@H]1Cc1ccccc1 | -3.39%
NC1=CC(=O)C(=O)c2cccnc21 | -14.1%
O=C(c1ccc(Cl)cc1)c1ccc(OCC(O)CN2CCCCC2)cc1 (stereo not drawn) | 42.5%
CC(CN1CCC(n2nccc2NC(=O)C2CCCC2)CC1)c1ccccc1 (stereo not drawn) | 15.8%
Cc1ccc(S(=O)(=O)N(C)C)cc1NC(=O)/C=C/c1cccs1 | -0.908%
COc1ccc(-c2ccc(CN3C(C(C)C)C(=O)N(Cc4cn(CC5CCCCC5)nn4)CCS3(=O)=O)cc2)cn1 (stereo not drawn) | 6.66%
Cc1ccc([C@H]2C[C@H](O)[C@@H](n3cc(COC(=O)c4ccccc4)nn3)CN2C(=O)C2CCCCC2)cc1 | -0.947%
N#CC1(Nc2ccc3c4c(cccc24)CC3)CCCCC1 | -12.6%
Cc1nn(-c2ncccn2)c2c1C(=O)CC(C)(C)C2Br (stereo not drawn) | -151% (active)
COc1ccc(SC[C@H](Cc2ccccc2)N2CCN(CCc3ccccc3)CCC2=O)cc1 | -108% (active)
Cc1cccc(C(=O)NC2CCN(CC(=O)Nc3cccc(Cl)c3)CC2)c1 | 47.4%
O=C(OCC(=O)N1CCCCCC1)c1cccc(Cl)c1Cl | 0.263%
CCOC(=O)C(C(=O)c1ccccc1)C(c1ccccc1)c1nccc2ccccc12 (stereo not drawn) | 3.11%
COCCCNc1nc2c(-c3cccc(C(F)(F)F)c3)nnn2c2ccccc12 | -4.14%
N#CCSc1ccccc1NC(=O)CN1C(=O)NC(CCc2ccccc2)C1=O (stereo not drawn) | -4.38%
COc1ccc(CN2CCN(Cc3ccc(OC)c(OC)c3OC)CC2)cc1 | 38.9%

Compound | activity change
Cc1cc(C)c(S(=O)(=O)NCCCN2CCOCC2)cc1Br | 12.5%
CN(C)CCN(C(=O)CN1C(=O)c2ccccc2C1=O)c1nc2cc3c(cc2s1)OCCO3 | 8.23%
CCC(c1nnnn1Cc1ccco1)N(Cc1cc2cc(OC)ccc2[nH]c1=O)C1CCCCC1 (stereo not drawn) | 0.509%
COc1ccc2oc(C(=O)NCc3ccco3)c(C)c2c1 | 26.9%
COc1cc(OC)cc(C(=O)NCC(=O)N2CCCCCCC2)c1 | 8.95%
Cc1cccc(C)c1OCC(O)CN1CCCCC1 (stereo not drawn) | -71.1% (active)
C[C@@H]1CN([C@@H](C)CO)C(=O)CCCn2nncc2CO[C@H]1CN(C)C(=O)Nc1ccc(C(F)(F)F)cc1 | -21.9%
COc1ccc(C[C@H]2CN3C(=NC[C@H]3C)N2CCNC(=O)CCC2CCCCC2)cc1 | -97.2% (active)
COc1ccc(-n2nnnc2CNC(=O)c2ccc3ccccc3c2)cc1 | -0.166%
CC1(C)Cc2cccc(OCC(N)=O)c2O1 | -15.1%
CCc1cc(C(=O)N(CC)CC(=O)Nc2c(F)cccc2F)sc1C | 1.41%
CCOC(=O)c1ccc2c(c1)nc(C)n2CC | 12.4%
CC1CCc2[nH]c3ccc(C(=O)N(C)CC(=O)Nc4cccc(F)c4)cc3c2C1 (stereo not drawn) | 2.89%
O=C(CCCN1CCc2[nH]c3ccc(F)cc3c2C1)c1ccc(F)cc1 | -94.7% (active)
CCc1ccc(NC(=O)CN2CCC(C(=O)c3ccc(OC)cc3)CC2)cc1 | 1.48%
CC1(C)Cc2cccc(OCC(=O)N3CCN(c4ccc([N+](=O)[O-])cc4)CC3)c2O1 | -90.2% (active)
CC(C)CC(=O)NC(=S)Nc1cc(C(=O)O)ccc1Cl | -19.3%
O=C(Nc1ccnn1C1CCN(C/C=C/c2ccc(F)cc2)CC1)C1CCCC1 | -105% (active)
CCOC(=O)N1CCN(CCC(=O)Nc2ccccc2)CC1 | 9.24%
Cc1c(C(=O)NNC(=O)c2ccncc2)oc2ccccc12 | -13.1%
COc1cccc(NC(=O)N2CCC(NC(=O)C(Cc3cccc(C)c3)NC(C)=O)CC2)c1 (stereo not drawn) | -205% (active)
CN(C)/C=C(/C(=O)c1ccccc1)S(=O)(=O)c1ccc(Cl)cc1 | -7.44%

Compound | activity change
CN(C)C1=NC[C@H](Cc2ccccc2)N1CCc1ccc(F)cc1 | -88.4% (active)
O=C(CN1CCN(CC(=O)Nc2ccc3c(c2)OCO3)CC1)Nc1ccc(F)cc1 | -129% (active)
Cc1c(NC(=O)COC(=O)/C=C/c2cccc(F)c2)c(=O)n(-c2ccccc2)n1C | 0.394%
Cc1ccc(C(=O)N/C(=C/c2ccc(-c3cccc([N+](=O)[O-])c3)o2)C(=O)NCCCN(C)C)cc1 | -0.553%
Cc1ccc(C(=O)C(C)OC(=O)Cc2n[nH]c(=O)c3ccccc23)cc1C (stereo not drawn) | 5.46%
O=C(NCCOc1ccccc1)N1[C@H]2CC[C@@H]1C=C(c1ccc(F)cc1OCc1ccccc1)C2 | 2.38%
Cc1nc2ccccc2n1CC(O)c1ccccc1 (stereo not drawn) | -1.47%
COc1ccc(S(=O)(=O)N2CCN(CC(=O)N3CCNC3=O)CC2)cc1OC | -3.77%
CCCCNc1nc2ccccc2nc1NS(=O)(=O)c1cccs1 | -1.02%
CCCS(=O)(=O)N1CCC(CCOc2ccccc2)(C(=O)OCC)CC1 | 9.17%
Cc1ccc(OCC(=O)Nc2ccccc2C(=O)NC2CC2)cc1 | 36.5%
C[C@H]1CN(c2ccc(Br)cc2)C(=O)[C@@H]1CC(=O)Nc1ccc(Br)cc1 | 1.02%
Cc1nn(C)c(Cl)c1CN1CCC(n2nccc2NC(=O)C2CCCC2)CC1 | 26.5%
Cc1cc(C)c2nc(N(CCN(C)C)C(=O)/C=C/c3cccs3)sc2c1 | -136% (active)
COCCCNc1nc2c(-c3cccc(C)c3)nnn2c2ccc(Cl)cc12 | -86% (active)
CCOc1ccc(NC(=O)CN2CCN(CC(=O)Nc3ccc(OC)cc3)CC2)cc1 | -141% (active)
COc1ccc(OC)c(CN2CCN(C(=O)CNC(=O)c3cc(C)cc(C)c3)CC2)c1 | -138% (active)
CN(C)CCNC(=O)/C(=C/c1cccc([N+](=O)[O-])c1)NC(=O)c1ccccc1 | -79.1% (active)
O=C(COC(=O)c1ccc(F)cc1)Nc1ccc2c(c1)OCO2 | -0.371%
CC(C)CC(=O)c1c[nH]c(C(=O)NCc2ccccc2)c1 | 0.798%
Cc1ccc(C=O)c([B-](F)(F)F)c1 | -18.6%
O=C(CCN1CCN(C/C=C/c2ccccc2)CC1)Nc1cccc(F)c1 | -92.1% (active)

Compound | activity change
Nc1cc(C(=O)N2CCN(c3ccccc3Cl)CC2)ccc1N1CC2CC(C1)c1cccc(=O)n1C2 (stereo not drawn) | 6.37%
COc1ccc(CN2CCC(c3nc4ccc(Cl)cc4[nH]3)CC2)cc1 | -96.7% (active)
Cc1ccc(OCCC(=O)Nc2ccc(S(=O)(=O)Nc3nccs3)cc2)cc1 | 4.09%
CN(C)/C=C(/C(=O)c1ccc(Cl)cc1)S(=O)(=O)c1ccccc1 | 0.0109%
Cc1ccccc1SCC(=O)OCC(=O)N1CC(=O)Nc2ccccc21 | 7.23%
c1ccc(C2c3[nH]c4ccccc4c3CCN2Cc2cccn2-c2cccnc2)nc1 (stereo not drawn) | 5.67%
CN(C)C(CNC(=O)c1cc(Br)c(Br)s1)c1ccco1 (stereo not drawn) | 6.08%
Clc1ccc(COn2c(-c3ccc(Cl)cc3Cl)nc3ncccc32)cc1 | 1.98%
Cc1ccc(C(=O)N[C@H](C(=O)N2CCN(c3ncccn3)CC2)C(C)C)cc1 | 1.07%
COc1cccc(CNC(=O)CCC2CCCN(Cc3ccc(OC(F)F)cc3)C2)c1 (stereo not drawn) | -23.2%
COc1ccc([C@H]2N[C@]3(CCCN(CC4CCCCC4)C3=O)[C@H]3C(=O)N(C)C(=O)[C@@H]23)cc1 | 14.1%
COc1ccc(C(CNC(=O)CSc2ccccc2)N2CCOCC2)cc1 (stereo not drawn) | -6.03%
CCc1cccc(CC)c1N1C(=O)CC(Sc2ccccc2N)C1=O (stereo not drawn) | -0.824%
O=S(=O)([N-]c1nc2ccccc2nc1-[n+]1ccc(Cc2ccccc2)cc1)c1ccc(Br)s1 | 8.23%
COC(=O)c1ccc(OC(=O)c2cnccn2)cc1 | -0.0992%
O=C(NCc1ccco1)c1sc2cccc(F)c2c1Cl | -25.2%
COc1ccc(OC)c(C(=O)NC2CCCc3c2cnn3-c2cc(C)cc(C)c2)c1 (stereo not drawn) | -0.114%
O=C(Nc1cccc(C(=O)O)c1)/C(=C\c1ccccc1)NC(=O)c1ccc(Br)o1 | 9.44%
CN(C(=O)c1cccc(NC(=O)Cc2cccc([N+](=O)[O-])c2)c1)C1CCCCC1 | -17.3%
CCOC(=O)c1cnn2c(SC)ncnc12 | 9.2%
COc1cccc(CC2(CO)CCCN(Cc3nc(-c4cccs4)oc3C)C2)c1 (stereo not drawn) | -11.7%
CSc1sc(C(=O)NNC(=O)c2ccc(Cl)cc2)c2c1C=CCC2 | -2.11%
